Molecules are shown by their SMILES. ± gives the standard deviation of the averaged measurements.

Settings in all cases: concentration: 10 µM; 24 h
Assay [1] deals with HCC1569. As to the kind of experiment: cell number relative to DMSO (% of DMSO); higher = more cells (less growth inhibition / toxicity). The method, boiled down:
(§1)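 H1.0 nuclear intensity or cell number is stated as percent of the plate control, based on the median of replicates, and HCC1569 values were smoothed for positional effects. These came from HCC1569 and TDF cells treated with compounds at 10 µM for 24 h at 37 °C in triplicate, then fixed in 3.7% formaldehyde and stained with a rabbit anti-H1.0 antibody, an AlexaFluor 647 secondary and DAPI.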

In assay [2] the test system is TDF. Described as above. The method, boiled down:
as §1

Assay [3] concerns TDF. As to the kind of experiment: H1.0 immunofluorescence intensity relative to DMSO (% of DMSO); higher = stronger H1.0 induction, active = 120 or more. The method, boiled down: as §1
The subject of assay [4] is HCC1569. As to the kind of experiment: H1.0 immunofluorescence intensity relative to DMSO (% of DMSO); higher = stronger H1.0 induction, active = 140 or more. The method, boiled down:
as §1
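Wherever H1.0 immunofluorescence intensity relative to DMSO is given: TDF is a line of transformed human dermal fibroblasts of mesenchymal origin.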
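Wherever cell number relative to DMSO is given: TDF denotes transformed human dermal fibroblasts of mesenchymal origin.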

Consider `CC1Cc2cc3c(cc2C(c2ccc(N)cc2)=NN1)OCO3` (stereo unspecified), for which the cell number in the assay with HCC1569 [1] is 98.9; in the assay with TDF [2] it was 112. Also, the figures for the H1.0 immunofluorescence intensity in the assay with TDF [3] and in the assay with HCC1569 [4] were 103 (inactive) and 98.2 (inactive), respectively.
For the compound `CCn1cc(C(=O)O)c(=O)c2cc3c(cc21)OCO3` [Oxolinic acid], the cell number with HCC1569 [1] was 100; in the assay with TDF [2], 109. Also, the H1.0 immunofluorescence intensity in the assay with TDF [3] was 104 (inactive); with HCC1569 [4], 101 (inactive).
With `Cl.c1ccc2sc(C3(N4CCCCC4)CCCCC3)cc2c1` [BTCP hydrochloride], the cell number in the assay with HCC1569 [1] is 100; in the assay on TDF [2], 106. The H1.0 immunofluorescence intensity in the assay with TDF [3] is 88.2 (inactive); in the assay with HCC1569 [4], 96.6 (inactive).
Regarding `Cc1sc2ccccc2c1CC1=NCCN1.O=C(O)C(=O)O` [Benazoline oxalate], the cell number is 104 with HCC1569 [1] and 106 in the assay on TDF [2]. In addition, the results for the H1.0 immunofluorescence intensity with TDF [3] and in the assay on HCC1569 [4] were 92 (inactive) and 81.1 (inactive), respectively.
On to `NCC1(CC(=O)O)CCCCC1` [Gabapentin], for which the cell number with HCC1569 [1] worked out at 104 ± 4.7; in the assay on TDF [2], 108 ± 6.5. Moreover, the H1.0 immunofluorescence intensity in the assay on TDF [3] is 94.7 (inactive); in the assay with HCC1569 [4], 93.5 (inactive).
Take `O=S1(=O)N(CCN2CC=C(c3c[nH]c4cc(F)ccc34)CC2)c2cccc3c2N1CCC3`: the cell number turned out to be 101 in the assay on HCC1569 [1] and 107 in the assay with TDF [2]. Also, the figures for the H1.0 immunofluorescence intensity in the assay on TDF [3] and in the assay on HCC1569 [4] were 95.4 (inactive) and 102 (inactive), respectively.
As for `CCCCCC=CCC(C=CC=CCC=CCCCC(=O)O)OO` (stereo unspecified), the cell number was 102 in the assay on HCC1569 [1] and 101 in the assay with TDF [2]. In addition, the H1.0 immunofluorescence intensity in the assay with TDF [3] was 102 (inactive); in the assay on HCC1569 [4], 99.8 (inactive).
With `CCc1c(C(=O)OC)ncc2[nH]c3cc(OC)c(OC)cc3c12` [Methyl 6,7-dimethoxy-4-ethyl-beta-carboline-3-carboxylate], the cell number in the assay with HCC1569 [1] is 95.8; with TDF [2], 99.5. Further, the H1.0 immunofluorescence intensity with TDF [3] is 88.1 (inactive); in the assay on HCC1569 [4], 130 (inactive).
On to `COc1ccc(-n2nc(C(F)(F)F)cc2-c2ccc(Cl)cc2)cc1`, for which the cell number with HCC1569 [1] amounted to 104; with TDF [2], 106. Further, the H1.0 immunofluorescence intensity was 87.5 (inactive) in the assay on TDF [3] and 90.3 (inactive) with HCC1569 [4].

The record behind these values is the supplement of paper PMC7156485.
